SMILES strings stand for the structures. This is part of a sample that, as a whole, favours compounds with a hit. Of some 83,000 tested, about 20% had one in any assay.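 Negative percent growth values reflect cell death: -40 means 40% of the cells present at the start died, and -100 means all died.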 Values without a mark were called inactive. Activity calls are given as the source filed them. The calls were made as follows: active = growth percent below 10; inactive = the rest.

Assay in all cases: NCI-60 one-dose screen, 48 h (100 = growth as untreated, 0 = no growth, -100 = all killed)
One experiment has as its system SK-MEL-2 melanoma. As to conditions: 10 µM unless noted.
Another experiment concerns EKVX NSCLC. As to conditions: 10 µM unless noted.
The subject of the next experiment is SN12C renal. As to conditions: 10 µM unless noted.
A further experiment has as its system UO-31 renal. As to conditions: 10 µM unless noted.
The test system of another experiment is ACHN renal. As to conditions: 10 µM unless noted.
For the next experiment, the system named is CAKI-1 renal. As to conditions: 10 µM.
For the next experiment, the system named is A498 renal. As to conditions: 10 µM unless noted.
Another experiment deals with CCRF-CEM leukemia. As to conditions: 10 µM unless noted.
The next experiment deals with MOLT-4 leukemia. As to conditions: 10 µM unless noted.
For a further experiment, the system named is SR leukemia. As to conditions: 10 µM unless noted.
A further experiment deals with RPMI-8226 leukemia. As to conditions: 10 µM unless noted.
The subject of a further experiment is OVCAR-8 ovarian. As to conditions: 10 µM unless noted.
The test system of a further experiment is OVCAR-5 ovarian. As to conditions: 10 µM unless noted.
Another experiment deals with OVCAR-4 ovarian. As to conditions: 10 µM unless noted.
The test system of another experiment is SK-OV-3 ovarian. As to conditions: 10 µM unless noted.
The next experiment has as its system IGROV1 ovarian. As to conditions: 10 µM unless noted.
The subject of a further experiment is OVCAR-3 ovarian. As to conditions: 10 µM unless noted.
A further experiment concerns HS 578T breast. As to conditions: 10 µM unless noted.
In another experiment the test system is NCI/ADR-RES ovarian. As to conditions: 10 µM unless noted.

With `Nc1ncnc2c1ncn2C1OC(COC(c2ccccc2)(c2ccccc2)c2ccccc2)C(O)C1O` (centres undefined), the growth in the experiment on SK-MEL-2 melanoma is 87.7%; with EKVX NSCLC, 91.6%; with SN12C renal, 93.7%; in the experiment on UO-31 renal it was 80.5%; with ACHN renal it was 47.9%; in the experiment with CAKI-1 renal it was 57.7%. In addition, the growth in the experiment with A498 renal was 103%; in the experiment on CCRF-CEM leukemia, 46.1%; in the experiment with MOLT-4 leukemia, 78.8%; in the experiment on SR leukemia, 89.6%; in the experiment on RPMI-8226 leukemia it was 82.1%; with OVCAR-8 ovarian, 96.7%. In addition, the growth is 85.7% in the experiment on OVCAR-5 ovarian; 95.2% in the experiment with OVCAR-4 ovarian; 123% in the experiment on SK-OV-3 ovarian; 107% in the experiment with IGROV1 ovarian; 106% with OVCAR-3 ovarian; 84.1% in the experiment with HS 578T breast. Also, the growth in the experiment on NCI/ADR-RES ovarian is 89.2%.
With `CCOC(=O)CSc1nnc(-c2cc3c([nH]c4ccccc43)c(-c3cccc(O)c3)n2)n1-c1ccc(C)cc1`, the growth in the experiment on SK-MEL-2 melanoma was 37.7%; with EKVX NSCLC it was 78.8%; with SN12C renal, 58.1%; in the experiment on UO-31 renal it was 72.6%; with ACHN renal, 50.4%; with CAKI-1 renal, 92.1%. Besides, the growth with A498 renal is 96.8%; with CCRF-CEM leukemia, 46.4%; in the experiment on MOLT-4 leukemia, 17.4%; in the experiment on SR leukemia it was 13.7%; in the experiment with RPMI-8226 leukemia, 76.1%; in the experiment on OVCAR-8 ovarian it was 16.7%. For the same molecule, the growth in the experiment with OVCAR-5 ovarian was 96.4%; in the experiment with OVCAR-4 ovarian, 72.6%; with SK-OV-3 ovarian, 105%; in the experiment with IGROV1 ovarian, 28.3%; in the experiment with OVCAR-3 ovarian, 31.1%; in the experiment with HS 578T breast, 58.7%. In addition, the growth in the experiment with NCI/ADR-RES ovarian is 89.9%.
As to `O=C(Nc1ccc(-n2ccc3c(NC(=O)c4ccccc4)nccc32)cc1)Nc1ccc(Cl)c(Cl)c1`, the growth in the experiment on SK-MEL-2 melanoma is -42.4% (active); in the experiment with EKVX NSCLC, 39.5%; in the experiment on SN12C renal it was 10.7%; in the experiment on UO-31 renal it was -61.4% (active); in the experiment with ACHN renal, 2.67% (active); in the experiment with CAKI-1 renal it was -57.7% (active). Further, the growth was 68.2% in the experiment with A498 renal; -34.6% (active) in the experiment on CCRF-CEM leukemia; 9.08% (active) with MOLT-4 leukemia; -30.3% (active) with SR leukemia; -49.6% (active) in the experiment on RPMI-8226 leukemia; -45% (active) in the experiment with OVCAR-8 ovarian. Also, the growth in the experiment on OVCAR-5 ovarian is 50%; in the experiment on OVCAR-4 ovarian, -4.39% (active); with SK-OV-3 ovarian it was 59.7%; in the experiment with IGROV1 ovarian, 4.31% (active); with OVCAR-3 ovarian, -79.6% (active); in the experiment on NCI/ADR-RES ovarian, -34.4% (active).
Regarding `O=C(Nc1cccc(-n2ccc3c(NC(=O)c4ccccc4)nccc32)c1)Nc1ccc(Cl)c(C(F)(F)F)c1`, the growth with SK-MEL-2 melanoma was -5.89% (active); in the experiment with EKVX NSCLC, 32.8%; with SN12C renal, 19.2%; in the experiment on UO-31 renal, 27.8%; in the experiment on ACHN renal it was 13.1%; with CAKI-1 renal, 7.43% (active). The growth was -3.31% (active) in the experiment on A498 renal; 4.74% (active) with CCRF-CEM leukemia; 12.8% in the experiment with MOLT-4 leukemia; -11.6% (active) with SR leukemia; 4.34% (active) in the experiment with OVCAR-8 ovarian; 27.6% in the experiment on OVCAR-5 ovarian. The growth in the experiment with OVCAR-4 ovarian is 73.7%; in the experiment with SK-OV-3 ovarian, 7.74% (active); in the experiment on IGROV1 ovarian it was 16.7%; in the experiment on OVCAR-3 ovarian, -21.1% (active); in the experiment on NCI/ADR-RES ovarian, -10.9% (active).
Take `CC(=O)c1cc2c(c(O)c1C)C(=O)C(=O)c1c(O)cccc1-2`: the growth was -72.7% (active) with SK-MEL-2 melanoma; -42.3% (active) in the experiment with EKVX NSCLC; -41.4% (active) in the experiment with SN12C renal; -97.3% (active) in the experiment with UO-31 renal; -90.3% (active) with ACHN renal; -79.6% (active) with CAKI-1 renal. The growth in the experiment with A498 renal is -80.6% (active); with CCRF-CEM leukemia, 0.77% (active); with RPMI-8226 leukemia it was -32.4% (active); with OVCAR-8 ovarian, -60.6% (active); in the experiment with OVCAR-5 ovarian, -80.6% (active); in the experiment with OVCAR-4 ovarian, -97.6% (active). Further, the growth is -94.3% (active) in the experiment with SK-OV-3 ovarian; -37.3% (active) in the experiment on IGROV1 ovarian; -45.6% (active) in the experiment with OVCAR-3 ovarian; -12.3% (active) in the experiment on HS 578T breast; -8.15% (active) with NCI/ADR-RES ovarian.
As to `OC[C@@H](O)C(O[C@@H]1O[C@H](CO)[C@H](O)[C@H](O)[C@H]1O)[C@H](O)[C@@H](O)CO` (some centres undefined), the growth was 106% with SK-MEL-2 melanoma; 95.4% with EKVX NSCLC; 101% in the experiment with SN12C renal; 75.5% in the experiment with UO-31 renal; 94.4% with ACHN renal; 92.9% in the experiment on CAKI-1 renal. Further, the growth with A498 renal is 111%; in the experiment on CCRF-CEM leukemia, 106%; in the experiment with MOLT-4 leukemia, 106%; in the experiment with SR leukemia, 87.4%; in the experiment with OVCAR-8 ovarian, 98.6%; in the experiment with OVCAR-5 ovarian, 91.8%. Also, the growth in the experiment with OVCAR-4 ovarian is 106%; with SK-OV-3 ovarian it was 99.5%; in the experiment with IGROV1 ovarian, 95.9%; in the experiment with OVCAR-3 ovarian, 103%; in the experiment with HS 578T breast it was 129%; with NCI/ADR-RES ovarian it was 95.4%.
As for `O=C(Nc1ccc(-n2cc(-c3ccncc3)c(-c3ccc(O)c(Cl)c3)n2)cc1)c1ccc(Cl)c(Cl)c1`, the growth in the experiment with SK-MEL-2 melanoma was 20.2%; with EKVX NSCLC it was 47.7%; in the experiment on SN12C renal, 58.3%; in the experiment with UO-31 renal it was 23%; in the experiment with ACHN renal it was 20.6%; in the experiment on CAKI-1 renal, 18.6%. Also, the growth with A498 renal was 79.6%; in the experiment on CCRF-CEM leukemia it was 16.5%; with MOLT-4 leukemia it was 32.3%; in the experiment on SR leukemia, 18.6%; in the experiment with RPMI-8226 leukemia, -27.7% (active); with OVCAR-8 ovarian, 25.7%. In addition, the growth with OVCAR-5 ovarian is 71.2%; in the experiment with OVCAR-4 ovarian it was 78.9%; in the experiment on SK-OV-3 ovarian, 66.6%; in the experiment with IGROV1 ovarian, 61.5%; in the experiment with OVCAR-3 ovarian, 25.7%; with NCI/ADR-RES ovarian, 24.9%.
For `Nc1nccc2c1ccn2-c1ccc(NC(=O)c2ccc(N3CCOCC3)c(C(F)(F)F)c2)cc1`, the growth is 35.3% with SK-MEL-2 melanoma; 36.7% with EKVX NSCLC; 48.8% with SN12C renal; -41.2% (active) in the experiment with UO-31 renal; 24.3% in the experiment on ACHN renal; -25.3% (active) with CAKI-1 renal. The growth in the experiment with A498 renal was -9.64% (active); with CCRF-CEM leukemia, 18.5%; in the experiment with MOLT-4 leukemia, -3.7% (active); in the experiment on SR leukemia, 14.9%; with RPMI-8226 leukemia, -29.9% (active); in the experiment with OVCAR-8 ovarian it was 28%. Also, the growth in the experiment on OVCAR-5 ovarian is 14.2%; in the experiment with OVCAR-4 ovarian it was 77.4%; in the experiment with SK-OV-3 ovarian it was 48.4%; with IGROV1 ovarian, 35.8%; in the experiment on OVCAR-3 ovarian it was 46%; in the experiment with NCI/ADR-RES ovarian it was 49.3%.
